Compound activity as filed in PubChem BioAssay.
A selection: hits, their analogues and other compounds. The true share with any hit is near 4.6%.
VACV Venus inh = vaccinia inhibition (Venus reporter) | Vaccinia virus Venus reporter expression, fluorescence | Potency, µM (titrated, usually from 36.5 µM), for inactives: top-dose activity change, negative = inhibition, most hits filed as inhibitors | 330,000 compounds, 0.46% hits | AID 720580; calls by dose curve; tested in A549 cells; also: nearly all actives have a fitted effect of over 30% in size
Lassa entry inh = inhibitors of Lassa virus binding or cell entry; Lassa virus pseudotype entry inhibition, cell reporter; Potency, µM (top dose mostly 37.9 µM), without a hit: at the highest dose activity change, negative = inhibition, hits mostly inhibitors; 300,000 compounds, 1.2% hits; calls by dose curve; tested in HEK293 cells; also: nearly all actives have a fitted effect of over 50% in size
Vaccinia mCherry = vaccinia inhibition (mCherry reporter) | Vaccinia virus mCherry reporter infection, fluorescence | Potency, µM (titrated, usually from 36.5 µM), inactives show top-dose activity change, negative = inhibition, hits mostly inhibitors | 310,000 compounds, 0.63% hits | AID 720579; calls by dose curve; tested in A549 cells; also: nearly all actives have a fitted effect of over 35% in size
HCV inh = HCV inhibition. Huh7.5.1 HCVcc-Cre infection, luciferase reporter, 44 h. AID 651820. 340,000 compounds, 3.4% hits. Potency, µM (top dose mostly 41.8 µM), inactives show at the top dose activity change, negative = inhibition, actives largely listed as inhibitors; active = well fitted inhibition curve with a large enough effect; inconclusive = small, poorly fitted or top-dose-only effect, or another doubt; inactive = no such curve, though single readings can be large or run the other way
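Infectious HCVcc-Cre (~0.5 moi) was added to cells just after compound, with cells seeded 4 h earlier at 1,000 per well. Luciferase activity after 44 h culture reported infection; substrate was incubated 15 min at room temperature before reading.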
MARV entry inh = inhibitors of Marburg virus binding or cell entry | 300,000 compounds, 1.8% hits | Marburg virus pseudotyped entry inhibition, cell reporter | Potency, µM (series often up to 37.8 µM), for the others: top-dose activity change, negative = inhibition, most hits filed as inhibitors; calls by dose curve; tested in HEK293 cells
Numbers without * were called inactive; i = inactive; ? = inconclusive; . = no result given; [ ] = another dose, or the depositor's remark. % is scaled to controls: 0 for no effect and ±100 for the full control effect; potency is read from the fitted curve at half-maximal effect.

SMILES	VACV Venus inh	Lassa entry inh	Vaccinia mCherry	HCV inh	MARV entry inh
C=CCN=C1NC(c2cccc(C(F)(F)F)c2)C(C(=O)OC)=C(C)N1Cc1ccccc1 (centres undefined)	.	?	.	.	-25%[14.2 µM]
CCOC(=O)c1cc2c(=O)n3ccccc3nc2n(Cc2ccco2)c1=NC(=O)c1cccnc1	-11%	?	-14%	2%	7.3µM*
COC(=O)CC=C[C@@H](C)[C@@H](C=NO[C@H](C)c1cn([C@@H]2COC[C@@H]2O)nn1)N[S+](=O)([O-])c1ccc(C)cc1	.	.	.	.	10%[14.2 µM]
COC(=O)[C@H]1[C@@H](C)N(CCc2cc(OC)c(OC)c(OC)c2)C(=O)N[C@H]1c1ccccc1	-19%	.	-12%	22µM*	-24%[14.2 µM]
CC1(C)Cc2c(c(N3CCOCC3)nc3sc4c(NCCN)ncnc4c23)CO1	.	.	.	7.1µM*	.
COc1ccc(C(=O)NCCc2ccc(Cl)cc2)cc1S(=O)(=O)N1CCCCC1C (centres undefined)	.	.	.	8.9µM*	.
COc1ccc(CN2CCN(c3ncnc4scc(-c5ccc(F)cc5)c34)CC2)cc1	-17%	?	-15%	?	13µM*
Cc1c(C(=O)N(C)Cc2cccc3ncccc23)cnn1-c1nccc(-c2ccccc2F)n1	-14%	.	i	.	.
CCOC(=O)c1cc(-c2ccncc2)nc2c1c(C)nn2-c1ccccn1	?	?	-25%	7.9µM*	?
COc1cc(CNc2ccc(N3CCCCC3)cc2)ccc1OCC(=O)NC(C)(C)C	15%	?	?	10µM*	?
CCOc1cc2[nH]c(=S)n(Cc3ccc(C(=O)NCC(OC)OC)cc3)c(=O)c2cc1OCC	.	-19%	.	-14%	-20%
CC12CC[C@H]3[C@@H](CCC4(O)C[C@H](O)CCC34/C=N/NC(=O)c3ccccc3[N+](=O)[O-])C1(O)CCC2C1=CC(=O)OC1 (some centres undefined)	10µM*	?	?	-4%	?
COc1ccc(-n2c(SCC(=O)Nc3nnc(C)s3)nc3c([nH]c4ccccc43)c2=O)cc1	-18%	-25%[46.1 µM]	-3%	.	.
CN1C(=O)C2(OCC(COc3ccc(Cl)cc3)O2)c2ccccc21 (centres undefined)	-18%	-23%	i	-23%	?
O=C(NCc1cccs1)C(=O)NCC(c1ccco1)N1CCN(c2ccc(F)cc2)CC1 (centres undefined)	-11%	?	?	22µM*	?
Cc1ccc(NC(=O)c2c(C)oc3ccc(O)c(CN4CCOCC4)c23)c(C)c1	1%	-13%[46.1 µM]	-4%	.	8%[46.1 µM]
CC(=O)CSc1ncnc2sc3c(c12)CCC(C)C3 (centres undefined)	.	2%	.	?	-21%
CCc1cc(=O)oc2c3c(cc(OCC(=O)NC4CC4)c12)OC(C)(C)CC3	-15%	.	-9%	0.79µM*	.
CN1C(=O)/C(=C/c2coc3ccc(O)cc3c2=O)SC1=S	.	.	.	5%	.
CCOc1cc(CNCCCN2CCOCC2)cc(Br)c1OCc1ccccc1Cl	?	?	?	3.5µM*	?
COc1ccc(OC)c2[nH]c(C(=O)N/N=C/c3ccccc3O)cc12	?	.	?	3.2µM*	.
N#CC(C(=O)C1CCCCC1)c1nc2ccccc2[nH]1 (centres undefined)	-28%	-20%	-28%	10µM*	1%
Cc1cc(Nc2ccccc2C)c2cccc(C)c2n1	4%	?	-21%	.	.
CCC(c1nnnn1CCc1ccccc1)N(Cc1ccco1)Cc1cc2c(C)ccc(C)c2[nH]c1=O (centres undefined)	?	?	.	11µM*	14µM*
Cc1cc(Sc2nc(N)ncc2[N+](=O)[O-])ncn1	0%	-11%	-4%	?	?
SMILES	VACV Venus inh	Lassa entry inh	Vaccinia mCherry	HCV inh	MARV entry inh
Cc1ccc2nc(NC(=O)c3ccccc3F)sc2c1	-13%	?	i	?	?
CO/N=C/c1ccc(N2CCN(C(=O)c3ccc(F)cc3)CC2)c([N+](=O)[O-])c1	.	?	.	14µM*	?
CSc1ccccc1NC(=O)c1ccoc1C	.	-17%	.	?	13%
CCOC(=O)COc1ccc(/C=C/[N+](=O)[O-])c(OCC(=O)OCC)c1	.	21µM*	.	?	5.2µM*
Cc1c(C(=O)N2CCCCC2c2cccnc2)sc2ncnc(NCc3cccs3)c12 (centres undefined)	-28%	.	-6%	.	.
Cc1cc(S(=O)(=O)NCCCn2ccnc2)c(C)cc1Cl	-13%	5%[46.1 µM]	i	-3%	-12%[46.1 µM]
C(=C\c1nc2ccccc2o1)/c1ccc2c(c1)OCO2	-18%	.	-17%	.	.
